Assay results taken from PubChem BioAssay (NCI).
About 83,000 compounds went through this panel and 20% of them were active in at least one assay; those are over-represented in the sample as a whole.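 Each cell line was grown in a 96-well plate and treated with one concentration of compound for 48 hours. Values below 10 were considered active.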 The source made the active and inactive calls.

Tests used:
Experiment in all cases: NCI-60 one-dose screen, 48 h (100 = growth as untreated, 0 = no growth, -100 = all killed)
SK-MEL-2 melanoma = conditions: 10 µM unless noted
EKVX NSCLC = conditions: 10 µM
SN12C renal = conditions: 10 µM unless noted
UO-31 renal = conditions: 10 µM unless noted
TK-10 renal = conditions: 10 µM unless noted
ACHN renal = conditions: 10 µM unless noted
CCRF-CEM leukemia = conditions: 10 µM
MOLT-4 leukemia = conditions: 10 µM unless noted
RPMI-8226 leukemia = conditions: 10 µM unless noted
OVCAR-8 ovarian = conditions: 10 µM unless noted
OVCAR-5 ovarian = conditions: 10 µM unless noted
OVCAR-4 ovarian = conditions: 10 µM unless noted
SK-OV-3 ovarian = conditions: 10 µM unless noted
OVCAR-3 ovarian = conditions: 10 µM unless noted
NCI/ADR-RES ovarian = conditions: 10 µM unless noted
CAKI-1 renal = conditions: 10 µM unless noted
A498 renal = conditions: 10 µM unless noted
SR leukemia = conditions: 10 µM unless noted
IGROV1 ovarian = conditions: 10 µM unless noted
HS 578T breast = conditions: 10 µM unless noted

Measured: growth

N=C(N)N=Nc1ccc(NN=C(N)N)c2ccccc12
inactive: SK-MEL-2 melanoma 104% | EKVX NSCLC 116% | SN12C renal 73.2% | UO-31 renal 69.6% | TK-10 renal 108% | ACHN renal 105% | CCRF-CEM leukemia 101% | MOLT-4 leukemia 97.1% | RPMI-8226 leukemia 110% | OVCAR-8 ovarian 96.2% | OVCAR-5 ovarian 108% | OVCAR-4 ovarian 106% | SK-OV-3 ovarian 88.1% | OVCAR-3 ovarian 127% | NCI/ADR-RES ovarian 110%

COc1ccccc1Cn1cc2c(c1)-c1oncc1CC2
inactive: SK-MEL-2 melanoma 35.6% | EKVX NSCLC 20.8% | SN12C renal 39% | UO-31 renal 31.6% | TK-10 renal 65.6% | A498 renal 29.2% | CCRF-CEM leukemia 17.6% | MOLT-4 leukemia 25.6% | SR leukemia 16% | RPMI-8226 leukemia 32.5% | OVCAR-8 ovarian 36.2% | OVCAR-5 ovarian 35.2% | OVCAR-4 ovarian 49.2% | IGROV1 ovarian 16.2%
active: CAKI-1 renal 9.72% | SK-OV-3 ovarian -18.2% | OVCAR-3 ovarian -29.3% | HS 578T breast 8.86% | NCI/ADR-RES ovarian -2.96%

CCCCCCCCCCN1CC2CCCCC2C1 (centres undefined)
inactive: SK-MEL-2 melanoma 95.2% | EKVX NSCLC 63% | SN12C renal 75.7% | UO-31 renal 65.5% | TK-10 renal 81.4% | ACHN renal 80.1% | CCRF-CEM leukemia 46.1% | MOLT-4 leukemia 50.2% | SR leukemia 12.9% | RPMI-8226 leukemia 51.6% | OVCAR-8 ovarian 94% | OVCAR-5 ovarian 66.2% | OVCAR-4 ovarian 49.1% | SK-OV-3 ovarian 83.8% | IGROV1 ovarian 90% | OVCAR-3 ovarian 77.9% | HS 578T breast 84.4% | NCI/ADR-RES ovarian 83.8%

CCCCCCNC(=O)Oc1ccc(/C(=C(/C)Cc2ccc(OC)cc2)c2ccc(OCCN(C)C)cc2)cc1
inactive: SK-MEL-2 melanoma 111% | EKVX NSCLC 78.1% | SN12C renal 60.3% | UO-31 renal 38.9% | TK-10 renal 71.5% | ACHN renal 64.2% | CCRF-CEM leukemia 48.2% | MOLT-4 leukemia 30.7% | RPMI-8226 leukemia 28.8% | OVCAR-8 ovarian 69.9% | OVCAR-5 ovarian 90.3% | OVCAR-4 ovarian 76.8% | SK-OV-3 ovarian 83.4% | IGROV1 ovarian 74.4% | OVCAR-3 ovarian 81.3% | HS 578T breast 45.9% | NCI/ADR-RES ovarian 78.3%
active: SR leukemia -22.5%

CCCC(=O)Nc1ccccc1C(=O)O
inactive: SK-MEL-2 melanoma 100% | EKVX NSCLC 96.4% | SN12C renal 109% | UO-31 renal 91.3% | TK-10 renal 92.3% | ACHN renal 108% | CCRF-CEM leukemia 104% | MOLT-4 leukemia 98.6% | SR leukemia 93.1% | RPMI-8226 leukemia 109% | OVCAR-8 ovarian 91.1% | OVCAR-5 ovarian 99.5% | OVCAR-4 ovarian 101% | SK-OV-3 ovarian 104% | IGROV1 ovarian 110% | OVCAR-3 ovarian 94.7% | HS 578T breast 102% | NCI/ADR-RES ovarian 96.3%

COc1ccc(-c2nc(SCC(C)C)nc(Nc3ccc(C)cc3)c2C#N)cc1
active: OVCAR-4 ovarian -50.4%
inactive: SK-MEL-2 melanoma 107% | EKVX NSCLC 72.8% | SN12C renal 41.3% | UO-31 renal 59.7% | TK-10 renal 43.3% | ACHN renal 13.6% | CCRF-CEM leukemia 52.9% | MOLT-4 leukemia 81.6% | SR leukemia 44.3% | RPMI-8226 leukemia 73.2% | OVCAR-8 ovarian 72.3% | OVCAR-5 ovarian 86.4% | SK-OV-3 ovarian 73.7% | IGROV1 ovarian 59.5% | OVCAR-3 ovarian 33.8% | HS 578T breast 42.6% | NCI/ADR-RES ovarian 72.7%

N=C(N)N=Nc1ccc(NN=C(N)N)cc1
inactive: SK-MEL-2 melanoma 105% | EKVX NSCLC 36.3% | SN12C renal 89% | UO-31 renal 53.6% | TK-10 renal 103% | ACHN renal 88.2% | CCRF-CEM leukemia 96.3% | MOLT-4 leukemia 105% | SR leukemia 108% | RPMI-8226 leukemia 95.8% | OVCAR-8 ovarian 94.4% | OVCAR-5 ovarian 78.7% | OVCAR-4 ovarian 100% | SK-OV-3 ovarian 24% | IGROV1 ovarian 99.8% | OVCAR-3 ovarian 108% | NCI/ADR-RES ovarian 110%

Oc1ccccc1/C=N/N=C/c1c(O)ccc2ccccc12
active: CCRF-CEM leukemia 7.8%
inactive: SK-MEL-2 melanoma 92.4% | EKVX NSCLC 72.1% | SN12C renal 85.1% | UO-31 renal 42.9% | TK-10 renal 101% | CAKI-1 renal 91.6% | A498 renal 123% | MOLT-4 leukemia 57.7% | SR leukemia 55.4% | RPMI-8226 leukemia 96.6% | OVCAR-8 ovarian 80.6% | OVCAR-5 ovarian 102% | OVCAR-4 ovarian 85.4% | SK-OV-3 ovarian 90.8% | IGROV1 ovarian 47.9% | OVCAR-3 ovarian 80.5% | HS 578T breast 101% | NCI/ADR-RES ovarian 92.5%

Ic1ccc(SSc2ccc(I)cc2)cc1
inactive: SK-MEL-2 melanoma 105% | EKVX NSCLC 99.9% | SN12C renal 71.3% | UO-31 renal 60.5% | TK-10 renal 84.4% | ACHN renal 113% | CCRF-CEM leukemia 17% | MOLT-4 leukemia 32% | SR leukemia 60.6% | RPMI-8226 leukemia 95.6% | OVCAR-8 ovarian 92.6% | OVCAR-5 ovarian 114% | OVCAR-4 ovarian 99.7% | SK-OV-3 ovarian 113% | IGROV1 ovarian 82.4% | OVCAR-3 ovarian 102% | HS 578T breast 96.9% | NCI/ADR-RES ovarian 101%

Cc1nc2ccccc2c(=O)n1-c1cccc(OCc2cn(-c3cccc(O)c3)nn2)c1
inactive: SK-MEL-2 melanoma 90.6% | EKVX NSCLC 103% | SN12C renal 97.4% | UO-31 renal 68.2% | TK-10 renal 100% | ACHN renal 93.8% | CCRF-CEM leukemia 88.3% | MOLT-4 leukemia 80.8% | SR leukemia 86.3% | RPMI-8226 leukemia 71.5% | OVCAR-8 ovarian 88.6% | OVCAR-5 ovarian 111% | OVCAR-4 ovarian 89.6% | SK-OV-3 ovarian 103% | IGROV1 ovarian 99.2% | OVCAR-3 ovarian 91.5% | HS 578T breast 87.4% | NCI/ADR-RES ovarian 98%

CCN(CCO)CCNc1ccc(C)c2sc3cc(OC)ccc3c(=O)c12
inactive: SK-MEL-2 melanoma 99.1% | EKVX NSCLC 86.4% | SN12C renal 55.9% | UO-31 renal 49.4% | TK-10 renal 79.3% | ACHN renal 36.8% | CCRF-CEM leukemia 47.9% | MOLT-4 leukemia 21.7% | RPMI-8226 leukemia 65.3% | OVCAR-8 ovarian 62.7% | OVCAR-5 ovarian 82.7% | OVCAR-4 ovarian 84.7% | SK-OV-3 ovarian 88.7% | IGROV1 ovarian 66.5% | OVCAR-3 ovarian 90.6% | HS 578T breast 84.2% | NCI/ADR-RES ovarian 64.1%
active: SR leukemia -3.46%

COc1ccc(-c2cc(C#N)c(NNC(C)=O)[nH]2)cc1
active: CCRF-CEM leukemia -0.558%
inactive: SK-MEL-2 melanoma 102% | EKVX NSCLC 112% | SN12C renal 113% | UO-31 renal 96.2% | TK-10 renal 95.7% | CAKI-1 renal 107% | A498 renal 123% | MOLT-4 leukemia 46% | RPMI-8226 leukemia 123% | OVCAR-8 ovarian 110% | OVCAR-5 ovarian 94.7% | OVCAR-4 ovarian 68.8% | SK-OV-3 ovarian 179% | IGROV1 ovarian 101% | OVCAR-3 ovarian 104% | HS 578T breast 107% | NCI/ADR-RES ovarian 109%

CC([C@H]1CCC2C3CCC4C[C@@H](N)CC[C@]4(C)C3CC[C@@]21C)N(C)C (some centres undefined)
active: UO-31 renal -4.26%
inactive: SK-MEL-2 melanoma 91.7% | EKVX NSCLC 69.4% | SN12C renal 75.8% | TK-10 renal 109% | CAKI-1 renal 48.8% | A498 renal 89.4% | CCRF-CEM leukemia 42.3% | MOLT-4 leukemia 38.6% | RPMI-8226 leukemia 58.7% | OVCAR-8 ovarian 85.7% | OVCAR-5 ovarian 98.5% | OVCAR-4 ovarian 38.4% | SK-OV-3 ovarian 91.1% | IGROV1 ovarian 53.1% | OVCAR-3 ovarian 71.5% | HS 578T breast 79.1% | NCI/ADR-RES ovarian 81.5%

Cc1ccc(CC(=O)O)c(C)c1
inactive: SK-MEL-2 melanoma 95.5% | EKVX NSCLC 109% | SN12C renal 99.4% | UO-31 renal 91.4% | TK-10 renal 88.3% | ACHN renal 110% | CCRF-CEM leukemia 101% | MOLT-4 leukemia 105% | SR leukemia 94.1% | RPMI-8226 leukemia 104% | OVCAR-8 ovarian 100% | OVCAR-5 ovarian 98.8% | OVCAR-4 ovarian 105% | SK-OV-3 ovarian 108% | IGROV1 ovarian 112% | OVCAR-3 ovarian 103% | HS 578T breast 101% | NCI/ADR-RES ovarian 101%

COCC(=O)NNc1[nH]c(-c2ccc(OC)cc2)cc1C#N
inactive: SK-MEL-2 melanoma 108% | EKVX NSCLC 112% | SN12C renal 112% | UO-31 renal 95.4% | TK-10 renal 92.7% | CAKI-1 renal 105% | A498 renal 116% | CCRF-CEM leukemia 55.9% | MOLT-4 leukemia 81.8% | SR leukemia 102% | OVCAR-8 ovarian 113% | OVCAR-5 ovarian 98.6% | OVCAR-4 ovarian 127% | SK-OV-3 ovarian 112% | IGROV1 ovarian 22.4% | OVCAR-3 ovarian 129% | HS 578T breast 104% | NCI/ADR-RES ovarian 106%

C=CCNC(=S)NNc1ccc([N+](=O)[O-])cn1
inactive: SK-MEL-2 melanoma 94.4% | EKVX NSCLC 99.9% | SN12C renal 100% | UO-31 renal 83.7% | TK-10 renal 104% | ACHN renal 104% | CCRF-CEM leukemia 71.2% | MOLT-4 leukemia 99.4% | SR leukemia 98.3% | RPMI-8226 leukemia 101% | OVCAR-8 ovarian 111% | OVCAR-5 ovarian 95.6% | SK-OV-3 ovarian 104% | IGROV1 ovarian 102% | OVCAR-3 ovarian 98.7% | HS 578T breast 105% | NCI/ADR-RES ovarian 95.9%
active: OVCAR-4 ovarian -92.2%

CCCNC(=O)Oc1ccc(/C(=C(/CC)Cc2ccccc2)c2ccc(OCCN(CC)CC)cc2)cc1
inactive: SK-MEL-2 melanoma 101% | EKVX NSCLC 79.3% | SN12C renal 78.6% | UO-31 renal 51.5% | TK-10 renal 85.8% | ACHN renal 90.1% | CCRF-CEM leukemia 57.7% | MOLT-4 leukemia 46.9% | RPMI-8226 leukemia 41.6% | OVCAR-8 ovarian 80.3% | OVCAR-5 ovarian 95.5% | OVCAR-4 ovarian 85.8% | SK-OV-3 ovarian 88.4% | IGROV1 ovarian 85.9% | OVCAR-3 ovarian 79.5% | HS 578T breast 59% | NCI/ADR-RES ovarian 75.3%
active: SR leukemia -28.6%
